The text below walks through data of PubChem BioAssay.

Calls of active or inactive are those of the source.

Assay [1] addresses Albumin (Bos taurus) (UniProt P02769). Put plainly: compounds binding labelled BSA control protein – biochemical, small-molecule microarray, Alexa647 label, 635/667 nm fluorescence, artefact control for SMM control protein annotation, profiling panel (AID 1118).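 Further: score merges 667 nm emission intensity and signal-to-noise per printed compound spot.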 Particulars: BSA-A647 binding, fluorescence 635 nm, higher = more signal.
Assay [2] in a line: probe aXIP binding to arrayed compounds – biochemical, NeuroSMM set, 635/667 nm fluorescence, primary screen (AID 1119).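 Further: probe is the protein aXip251-270 applied at 1 µg/mL to compound-printed slides; binding of probe to printed compounds measured as 667 nm fluorescence plus signal to noise.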 The note with it: small-molecule microarray, higher = more signal, called active from +8 up or from −8 down.
Assay [3] is described as follows: probe aNOTCH3 binding on compound microarray – biochemical, small-molecule microarray, 635/667 nm fluorescence, primary screen (AID 1120).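 Further: probe is a biotin-tagged antibody raised against NOTCH3 rather than NOTCH3 protein; score merges spot fluorescence near 667 nm with spot signal to noise.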 The note with it: higher = more signal.
Assay [4] is described as follows: probe aNOTCH2 binding on compound microarray – biochemical, small-molecule microarray, 635/667 nm fluorescence, primary screen (AID 1121).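 Further: score merges feature fluorescence read at 667 nm with its signal to noise.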 The note with it: higher = more signal.
For assay [5], the target named is Carbonic anhydrase 2 (Homo sapiens) (UniProt P00918). As to the kind of experiment: compounds binding carbonic anhydrase 2 – biochemical, small-molecule microarray, Alexa647-labelled CAII, profiling panel (AID 1122). The note with it: CAII-A647 binding fluorescence, higher = more signal.
A short description of assay [6]: COS7 lysate on small-molecule microarray, probe aHis, 635 nm (AID 1123).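 Further: z-score combines 667nm fluorescence intensity with signal-to-noise per printed compound spot.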 Particulars: COS7 cell lysate, fluorescence, higher = more signal.
Assay [7] in a line: probe aLAP1 signal on lysate-treated microarray – cell lysate, small-molecule microarray, COS7 lysate, primary screen (AID 1124).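 Further: lysate comes from COS7 cells expressing LAP1 and is applied at 0.3 µg/mL; score merges spot fluorescence near 667 nm with signal-to-noise over triplicate slides.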 The note with it: probe aLAP1, fluorescence, higher = more signal.
Assay [8] relates to Sam68 (KHDRBS1). As to the kind of experiment: compounds binding KHDRBS1 protein – biochemical, small-molecule microarray, 635 nm fluorescence, primary screen (AID 1125).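 Further: score merges 667 nm channel intensity with signal to noise over triplicate slides.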 Particulars: higher = more signal.
In assay [9] the test system is Chordin-like protein 2 (CHRDL2). As to the kind of experiment: compounds binding chordin-like 2 – biochemical, small-molecule microarray, 635 nm fluorescence, primary screen (AID 1126).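 Further: printed compound slides probed with Chrdl2 protein at 4 µg/mL for 1 h at 4 C; score merges 667 nm emission intensity with signal to noise over three replicate slides.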 The note with it: fluorescence 635 nm, higher = more signal.
Assay [10] has as its target Concanavalin-A (Canavalia ensiformis) (UniProt P02866). As to the kind of experiment: compounds binding concanavalin A lectin – biochemical, small-molecule microarray, Alexa647 label, 635 nm, artefact control for SMM control protein annotation, primary screen (AID 1127).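 Further: z combines 667 nm emission intensity with signal-to-noise across three replicate slides.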 Particulars: ConA-A647 binding fluorescence, higher = more signal.
The nature of assay [11]: compounds binding Alexa647 anti-His antibody – biochemical, small-molecule microarray, 635 nm fluorescence, artefact control for SMM control protein annotation, primary screen (AID 1128).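 Further: score merges feature fluorescence with signal-to-noise for each printed compound spot.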 Particulars: higher = more signal.
For assay [12], the system named is Human papillomavirus type 1a E7 protein (residues 1-88). Put plainly: HPV1a E7 small-molecule binders, primary screen, biochemical, small-molecule microarray, residues 1-88, 635 nm (AID 1129). Particulars: small-molecule microarray binding, fluorescence 635 nm; higher = more signal.
Assay [13] concerns the target Focal adhesion kinase 1 (Homo sapiens) (UniProt Q05397). Put plainly: PTK2 protein binding on printed compound slides – biochemical, small-molecule microarray, 635/667 nm fluorescence, BSA, DTT, primary screen (AID 1130).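 Further: composite of spot emission at 667 nm and signal to noise over triplicate slides.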 The note with it: 635 nm fluorescence, higher = more signal.
Assay [14] relates to Fibrinogen (Alexa647-labelled). Put plainly: Alexa647-fibrinogen binding to printed small molecules – biochemical, small-molecule microarray, 635/667 nm fluorescence, artefact control for SMM control-protein annotation, profiling panel (AID 1131).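 Further: z-score merges 667 nm fluorescence with per-spot signal-to-noise over triplicate slides.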 The note with it: fibrinogen-A647 binding fluorescence, higher = more signal.
In assay [15] the target is Follistatin (Homo sapiens) (UniProt P19883). Put plainly: FST protein binding to printed compounds – biochemical, small-molecule microarray, 635/667 nm fluorescence, primary screen (AID 1132). The note with it: 635 nm fluorescence, higher = more signal.
For assay [16], the target named is Fibroblast growth factor 2 (Homo sapiens) (UniProt P09038). Put plainly: basic fibroblast growth factor binding to printed compounds – biochemical, small-molecule microarray, 635/667 nm fluorescence, primary screen (AID 1133). The note with it: FGF2, fluorescence 635/667, higher = more signal.
Assay [17] can be described thus: JC-1 mitochondrial potential readout, lung cancer cells – cell-based, A549, JC-1 fluorescence, basal, 24 h, 100 nL, profiling panel (AID 1138).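 Further: A549 lung adenocarcinoma cells under basal conditions with no added stimulus; test concentration not given here.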 Particulars: higher = more signal.
For assay [18], the system named is Lefty1. Put plainly: Lefty1 protein binding to printed compounds – biochemical, small-molecule microarray, 635/667 nm fluorescence, primary screen (AID 1139). Particulars: fluorescence 635/667, higher = more signal.
The subject of assay [19] is wheat germ agglutinin (Triticum aestivum), Alexa647-labelled. As to the kind of experiment: Alexa647-WGA lectin binding to printed small molecules – biochemical, small-molecule microarray, 635/667 nm fluorescence, artefact control for SMM control-protein annotation, profiling panel (AID 1140).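 Further: score merges 667 nm feature emission with signal to noise over triplicate slides.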 The note with it: WGA-A647 binding, 635 nm fluorescence, higher = more signal.

The target of assay [20] is Luciferin 4-monooxygenase (Photinus pyralis) (UniProt P08659). Put plainly: inhibition of purified Photinus pyralis luciferase – biochemical, luminescence, purified enzyme, 2006 set, primary screen (AID 1141).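 Further: cell-free assay with purified firefly luciferase at 100 ng per well in PBS; test concentration not given here.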 Particulars: purified firefly luciferase, SteadyGlo luminescence, 30 min; higher = more signal, called active from +8 up or from −8 down.
Sequence of Luciferin 4-monooxygenase (Photinus pyralis) (P08659 whole entry, looked up): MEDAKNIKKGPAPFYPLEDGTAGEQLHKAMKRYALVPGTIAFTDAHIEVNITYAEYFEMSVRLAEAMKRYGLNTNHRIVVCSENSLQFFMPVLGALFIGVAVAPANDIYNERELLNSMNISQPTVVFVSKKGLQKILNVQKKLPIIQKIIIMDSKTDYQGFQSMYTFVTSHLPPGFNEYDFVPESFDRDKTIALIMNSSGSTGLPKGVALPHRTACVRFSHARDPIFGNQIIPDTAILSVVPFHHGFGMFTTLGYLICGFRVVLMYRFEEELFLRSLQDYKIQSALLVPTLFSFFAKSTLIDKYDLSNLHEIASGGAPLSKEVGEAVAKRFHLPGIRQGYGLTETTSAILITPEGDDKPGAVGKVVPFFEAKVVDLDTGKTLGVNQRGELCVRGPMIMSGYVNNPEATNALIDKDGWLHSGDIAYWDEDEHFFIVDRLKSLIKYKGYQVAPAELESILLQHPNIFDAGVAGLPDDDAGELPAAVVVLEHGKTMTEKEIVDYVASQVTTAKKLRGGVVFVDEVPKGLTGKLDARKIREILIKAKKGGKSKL

Sequence of Concanavalin-A (Canavalia ensiformis) (P02866 whole entry, looked up): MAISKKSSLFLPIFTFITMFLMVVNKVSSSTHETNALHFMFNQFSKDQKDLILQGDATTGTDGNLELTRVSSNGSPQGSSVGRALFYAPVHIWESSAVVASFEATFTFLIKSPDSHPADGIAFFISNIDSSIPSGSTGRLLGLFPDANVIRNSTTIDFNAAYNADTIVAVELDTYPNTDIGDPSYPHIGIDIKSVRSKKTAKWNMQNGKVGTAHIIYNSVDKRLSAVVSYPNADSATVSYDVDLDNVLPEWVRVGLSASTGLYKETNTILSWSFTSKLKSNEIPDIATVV
Sequence of Albumin (Bos taurus) (P02769 whole entry, looked up): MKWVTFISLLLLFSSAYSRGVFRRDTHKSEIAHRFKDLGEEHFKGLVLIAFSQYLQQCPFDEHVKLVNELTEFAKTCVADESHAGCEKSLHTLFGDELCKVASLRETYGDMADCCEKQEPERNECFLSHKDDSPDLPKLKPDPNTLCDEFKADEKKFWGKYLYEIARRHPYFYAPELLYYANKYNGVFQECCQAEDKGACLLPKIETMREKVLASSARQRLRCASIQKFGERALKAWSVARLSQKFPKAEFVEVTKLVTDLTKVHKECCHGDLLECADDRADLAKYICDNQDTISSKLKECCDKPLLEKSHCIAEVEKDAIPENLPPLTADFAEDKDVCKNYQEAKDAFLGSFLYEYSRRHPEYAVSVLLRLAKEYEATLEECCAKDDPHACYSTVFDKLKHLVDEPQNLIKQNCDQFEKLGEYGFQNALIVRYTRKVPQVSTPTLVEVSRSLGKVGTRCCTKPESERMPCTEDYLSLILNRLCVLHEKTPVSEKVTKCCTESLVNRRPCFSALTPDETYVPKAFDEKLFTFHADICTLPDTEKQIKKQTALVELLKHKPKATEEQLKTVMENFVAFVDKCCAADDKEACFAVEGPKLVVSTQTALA
Sequence of Fibroblast growth factor 2 (Homo sapiens) (P09038 whole entry, looked up): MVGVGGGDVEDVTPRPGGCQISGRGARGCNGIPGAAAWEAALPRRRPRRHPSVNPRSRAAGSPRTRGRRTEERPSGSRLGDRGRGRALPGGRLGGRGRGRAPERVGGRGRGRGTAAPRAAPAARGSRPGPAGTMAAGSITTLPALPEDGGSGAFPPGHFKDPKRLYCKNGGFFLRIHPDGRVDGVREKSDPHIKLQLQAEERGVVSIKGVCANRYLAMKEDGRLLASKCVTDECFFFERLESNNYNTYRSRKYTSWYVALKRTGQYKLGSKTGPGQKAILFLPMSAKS
Sequence of Focal adhesion kinase 1 (Homo sapiens) (Q05397 whole entry, looked up): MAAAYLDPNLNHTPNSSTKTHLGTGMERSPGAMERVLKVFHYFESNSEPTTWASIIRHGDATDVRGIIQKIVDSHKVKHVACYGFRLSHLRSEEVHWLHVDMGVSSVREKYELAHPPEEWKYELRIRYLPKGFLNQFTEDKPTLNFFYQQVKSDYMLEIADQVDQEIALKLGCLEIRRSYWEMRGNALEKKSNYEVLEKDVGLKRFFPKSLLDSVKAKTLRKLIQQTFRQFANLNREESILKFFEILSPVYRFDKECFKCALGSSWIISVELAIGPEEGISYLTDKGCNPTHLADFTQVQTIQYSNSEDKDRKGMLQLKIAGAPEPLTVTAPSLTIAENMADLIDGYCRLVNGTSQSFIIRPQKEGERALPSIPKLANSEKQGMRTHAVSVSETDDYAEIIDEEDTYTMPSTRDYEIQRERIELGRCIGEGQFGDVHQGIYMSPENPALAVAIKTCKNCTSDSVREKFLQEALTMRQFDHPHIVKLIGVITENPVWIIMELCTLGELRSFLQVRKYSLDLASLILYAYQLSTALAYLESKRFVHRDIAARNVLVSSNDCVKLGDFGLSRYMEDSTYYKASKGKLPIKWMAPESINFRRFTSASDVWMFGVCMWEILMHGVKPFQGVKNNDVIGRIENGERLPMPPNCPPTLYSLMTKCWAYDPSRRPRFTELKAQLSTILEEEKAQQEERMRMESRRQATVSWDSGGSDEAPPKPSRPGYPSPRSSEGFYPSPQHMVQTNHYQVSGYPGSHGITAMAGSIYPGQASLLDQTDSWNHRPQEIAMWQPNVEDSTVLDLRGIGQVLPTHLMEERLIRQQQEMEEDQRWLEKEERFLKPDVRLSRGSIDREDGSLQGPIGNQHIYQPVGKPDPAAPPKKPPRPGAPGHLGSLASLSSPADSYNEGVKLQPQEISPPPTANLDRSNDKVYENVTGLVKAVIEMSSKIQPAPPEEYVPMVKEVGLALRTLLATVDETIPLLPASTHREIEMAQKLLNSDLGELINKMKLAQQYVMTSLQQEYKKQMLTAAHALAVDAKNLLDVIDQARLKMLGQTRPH
Sequence of Follistatin (Homo sapiens) (P19883 whole entry, looked up): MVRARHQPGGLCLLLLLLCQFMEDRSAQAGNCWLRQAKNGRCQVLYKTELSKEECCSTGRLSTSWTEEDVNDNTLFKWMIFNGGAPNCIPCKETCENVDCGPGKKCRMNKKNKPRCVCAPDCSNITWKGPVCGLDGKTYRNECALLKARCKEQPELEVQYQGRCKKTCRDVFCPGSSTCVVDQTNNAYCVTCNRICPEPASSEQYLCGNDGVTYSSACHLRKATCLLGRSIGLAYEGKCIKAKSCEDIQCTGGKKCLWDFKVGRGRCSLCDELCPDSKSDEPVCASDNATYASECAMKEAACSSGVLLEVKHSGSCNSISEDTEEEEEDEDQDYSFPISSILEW

Consider `CN1C(=O)C2C(C1=O)C1C=C(CCCO)C2C(C2CC2)N1Cc1cccc(OC(F)(F)F)c1` (stereo not given), for which the composite z-score was 1.04 in [1]; 0.0934 in [3]; -0.023 in assay [4]; 0.911 in [5]; 2.55 in assay [6]; 0.956 in assay [7]. Also, the composite z-score was 1.3 in assay [8]; -0.535 in assay [9]; 0.983 in assay [10]; 1.37 in assay [11]; 0.925 in assay [12]; 1.35 in [13]. For the same compound, the composite z-score is 0.0349 in assay [14]; -0.0603 in assay [15]; -0.862 in assay [16]; 0.0613 in [18]; 1.04 in assay [19]. Also, the composite Z-score in assay [2] is 0.35 (inactive). Further, the z-score was -0.198 in assay [17] and -0.478 (inactive) in assay [20].

With `C=CCNC(=O)[C@H]1[C@@H]2C(=O)O[C@@H](c3ccccc3)[C@@H](c3ccccc3)N2[C@@H](c2ccccc2OCCO)[C@]12C(=O)N(C(=O)OCCOC)c1ccc(C#Cc3ccc(OC)cc3)cc12`, the composite z-score in [1] was 0.621; in [3] it was -0.0613; in assay [4] it was -0.146; in [5], 0.609; in assay [6], 1.94; in assay [7], 1.1. Besides, the composite z-score was 1.24 in assay [8]; 0.0718 in [9]; 1.11 in assay [10]; 0.63 in assay [11]; 1.19 in [12]; 0.723 in assay [13]. Further, the composite z-score came to 0.732 in assay [14]; 0.406 in [15]; 0.235 in [16]; 0.407 in assay [18]; 0.924 in assay [19]. Also, the composite Z-score in [2] was -0.0052 (inactive). For the same compound, the z-score in assay [17] is -0.844; in assay [20] it was -1.05 (inactive).

Turning to `COC(=O)[C@@]1(Cc2ccc(OC)cc2)[C@H]2c3cc(C(=O)N4CCCC4)n(Cc4ccc(Cl)c(C(F)(F)F)c4)c3C[C@H]2CN1C(=O)c1ccccc1`, the composite z-score in assay [1] stood at 1.05; in [3] it was 0.322; in assay [4] it was 0.162; in assay [5], 0.696; in [6] it was 3.2; in assay [7], 1.16. Besides, the composite z-score in assay [8] is 1.29; in assay [9] it was -0.754; in assay [10] it was 1.2; in assay [11], 1.27; in assay [12], 1.19; in assay [13], 0.421. Moreover, the composite z-score in assay [14] is 0.972; in assay [15], 1.34; in assay [16], 0.433; in assay [18] it was 0.125; in assay [19] it was 1.07. Besides, in [2], the composite Z-score was 0.0685 (inactive). For the same compound, the z-score in assay [17] is 1.38; in [20], 0.166 (inactive).

Turning to `COc1ccc(C(O)C2C=CC3C(=O)N(C)C(=O)C3N2N(c2ccccc2)c2ccccc2)cc1` (stereo not given), the composite z-score in assay [1] was 0.86; in assay [3], 0.016; in [4], -0.0657; in [5], 0.728; in assay [6], 1.49; in assay [7], 0.0978. For the same compound, the composite z-score in assay [8] came to 0.731; in assay [9] it was 0.0617; in [10], 0.632; in assay [11], 2.06; in assay [12], 0.906; in [13], 0.167. For the same compound, the composite z-score in assay [14] is 0.805; in assay [15], 1.03; in assay [16] it was 0.149; in assay [18] it was -0.729; in assay [19], 1.28. In addition, the composite Z-score in [2] was 0.828 (inactive). Besides, the results for the z-score in [17] and in [20] were 1.25 and 0.322 (inactive), respectively.

As for `CC1CC/C=C\[C@H]2OC34C=CCN(C(C)(C)C)C(=O)[C@H]3N(CCCO)C(=O)[C@@H]4C2C(=O)O1` (stereo not given in full), the composite z-score was -1.53 in [1]; -0.155 in assay [3]; -0.164 in [4]; 0.916 in assay [5]; 0.386 in [6]; 0.71 in [7]. Further, the composite z-score in assay [8] was -0.307; in assay [9], -0.286; in [10], -0.532; in assay [11], 0.441; in [12] it was -0.137; in [13] it was -0.441. In addition, the composite z-score is -0.735 in [14]; -0.404 in [15]; -0.685 in assay [16]; -0.842 in assay [18]; -0.723 in assay [19]. Besides, in [2], the composite Z-score was 0.398 (inactive). Moreover, the results for the z-score in assay [17] and in assay [20] were 0.0255 and 0.477 (inactive), respectively.
